Z-score and composite z-score data for twelve compounds are collected here from PubChem BioAssay.

The nature of assay [1]: E. coli DRC41 culture turbidity changes, primary screen, E. coli filamentation inducer project, strain DRC41, OD650, 48 h (AID 1152).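 Also: E. coli MC1000 strain DRC41 lacking acrAB efflux pump and sulA.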 Particulars: E. coli DRC41 (acrAB sulA), higher = more signal, called active from +8 up or from −8 down.
A short description of assay [2]: small-molecule binders of probe aLefty1, primary screen, biochemical, small-molecule microarray, 635/667 nm fluorescence (AID 1153).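 Also: score merges spot fluorescence with signal-to-noise ratio from the scanned slide images.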 Particulars: higher = more signal.
Assay [3] is described as follows: PSAC antagonists in infected red cells, primary screen, cell-based, P. falciparum Indochina, OD700, 1 h (AID 1154). The conditions noted are these: P. falciparum Indochina infected RBC osmotic lysis, higher = more signal, called active from +8 up or from −8 down.
Assay [4] can be described thus: PSAC antagonists in infected red cells, primary screen, cell-based, P. falciparum Indochina, OD700, 2 h (AID 1155).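 Also: lysis reports solute entry through the parasite surface anion channel PSAC; channel blockers reduce lysis of infected cells.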 The conditions noted are these: P. falciparum Indochina infected erythrocytes, osmotic lysis OD700; higher = more signal, called active from +8 up or from −8 down.
Assay [5] is described as follows: osmotic lysis modulators in infected erythrocytes, primary screen, PSAC antagonist project, cell-based, P. falciparum Indochina, OD700, 3 h (AID 1156). The conditions noted are these: higher = more signal, called active from +8 up or from −8 down.
Assay [6] can be described thus: PSAC antagonists in infected red cells, primary screen, cell-based, P. falciparum Indochina, OD700, 18 h (AID 1157). Particulars: P. falciparum Indochina infected erythrocytes, osmotic lysis OD700, 18 h; higher = more signal, called active from +8 up or from −8 down.
Assay [7] can be described thus: modulators of S6 phosphorylation in cells, primary screen, cell-based, A549, cytoblot, luminescence, serum-stimulated (AID 1158).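 Also: serum-stimulated A549 lung adenocarcinoma cells; signal is phosphorylated S6 detected by cytoblot immunostaining with HRP secondary.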 Particulars: A549 phospho-S6 cytoblot, 5 h, higher = more signal.
In assay [8] the target is NADPH oxidase 2 (Homo sapiens) (UniProt P04839). Nature of the assay: NOX2-dependent H2O2 signal modulators, primary screen, NOX inhibitor project, cell-based, HEK293-NOX2, PMA-stimulated, Amplex Red fluorescence (AID 1159). Also: test concentration not given here. The conditions noted are these: 45 min, higher = more signal, called active from +8 up or from −8 down.
Assay [9] concerns the target NADPH oxidase 4 (Homo sapiens) (UniProt Q9NPH5). Nature of the assay: NOX4-dependent H2O2 signal modulators, primary screen, NOX inhibitor project, cell-based, HEK293-NOX4, tetracycline-induced, Amplex Red fluorescence (AID 1160). The conditions noted are these: 45 min, higher = more signal, called active from +8 up or from −8 down.
The target in assay [10] is NADPH oxidase 5 (Homo sapiens) (UniProt Q96PH1). The assay can be described thus: NOX5-dependent H2O2 signal modulators, primary screen, NOX inhibitor project, cell-based, HEK293-NOX5, Amplex Red fluorescence (AID 1161). Particulars: HEK293-NOX5, ionomycin, 45 min, higher = more signal.

Activity calls are given as the source filed them.

Sequence of NADPH oxidase 5 (Homo sapiens) (Q96PH1 whole entry, looked up): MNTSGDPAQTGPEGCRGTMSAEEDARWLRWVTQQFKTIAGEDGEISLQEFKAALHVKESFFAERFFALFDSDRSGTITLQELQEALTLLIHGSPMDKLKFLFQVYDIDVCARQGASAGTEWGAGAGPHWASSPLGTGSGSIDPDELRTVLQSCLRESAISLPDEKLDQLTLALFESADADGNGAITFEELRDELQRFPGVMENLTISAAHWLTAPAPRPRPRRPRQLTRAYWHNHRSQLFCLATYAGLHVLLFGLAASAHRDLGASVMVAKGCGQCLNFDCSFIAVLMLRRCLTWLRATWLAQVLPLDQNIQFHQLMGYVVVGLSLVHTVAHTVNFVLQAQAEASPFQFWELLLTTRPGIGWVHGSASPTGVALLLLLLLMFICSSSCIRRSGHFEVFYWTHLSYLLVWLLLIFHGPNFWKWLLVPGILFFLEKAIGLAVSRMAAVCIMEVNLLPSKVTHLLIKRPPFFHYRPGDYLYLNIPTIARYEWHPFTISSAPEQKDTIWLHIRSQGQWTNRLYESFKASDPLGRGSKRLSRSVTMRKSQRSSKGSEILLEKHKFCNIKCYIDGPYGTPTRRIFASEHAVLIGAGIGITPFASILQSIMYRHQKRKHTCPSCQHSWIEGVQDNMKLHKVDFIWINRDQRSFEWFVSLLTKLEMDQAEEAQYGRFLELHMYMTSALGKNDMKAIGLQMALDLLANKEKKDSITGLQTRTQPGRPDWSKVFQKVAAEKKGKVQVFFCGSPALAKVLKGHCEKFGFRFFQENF
Sequence of NADPH oxidase 4 (Homo sapiens) (Q9NPH5 whole entry, looked up): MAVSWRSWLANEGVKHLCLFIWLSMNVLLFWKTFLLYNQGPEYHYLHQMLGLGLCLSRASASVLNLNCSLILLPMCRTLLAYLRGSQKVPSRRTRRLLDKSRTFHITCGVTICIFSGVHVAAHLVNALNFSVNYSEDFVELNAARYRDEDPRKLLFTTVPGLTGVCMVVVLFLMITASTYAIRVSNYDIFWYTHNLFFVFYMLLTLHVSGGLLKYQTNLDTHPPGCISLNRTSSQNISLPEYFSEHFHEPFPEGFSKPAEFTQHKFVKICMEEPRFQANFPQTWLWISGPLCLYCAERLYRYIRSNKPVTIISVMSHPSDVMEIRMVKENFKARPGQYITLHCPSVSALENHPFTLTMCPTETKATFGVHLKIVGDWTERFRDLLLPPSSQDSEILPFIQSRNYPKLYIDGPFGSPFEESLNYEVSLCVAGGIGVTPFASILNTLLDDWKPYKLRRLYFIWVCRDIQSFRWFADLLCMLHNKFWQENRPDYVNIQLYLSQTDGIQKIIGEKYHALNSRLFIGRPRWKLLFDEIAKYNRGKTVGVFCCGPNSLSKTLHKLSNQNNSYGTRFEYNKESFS
Sequence of NADPH oxidase 2 (Homo sapiens) (P04839 whole entry, looked up): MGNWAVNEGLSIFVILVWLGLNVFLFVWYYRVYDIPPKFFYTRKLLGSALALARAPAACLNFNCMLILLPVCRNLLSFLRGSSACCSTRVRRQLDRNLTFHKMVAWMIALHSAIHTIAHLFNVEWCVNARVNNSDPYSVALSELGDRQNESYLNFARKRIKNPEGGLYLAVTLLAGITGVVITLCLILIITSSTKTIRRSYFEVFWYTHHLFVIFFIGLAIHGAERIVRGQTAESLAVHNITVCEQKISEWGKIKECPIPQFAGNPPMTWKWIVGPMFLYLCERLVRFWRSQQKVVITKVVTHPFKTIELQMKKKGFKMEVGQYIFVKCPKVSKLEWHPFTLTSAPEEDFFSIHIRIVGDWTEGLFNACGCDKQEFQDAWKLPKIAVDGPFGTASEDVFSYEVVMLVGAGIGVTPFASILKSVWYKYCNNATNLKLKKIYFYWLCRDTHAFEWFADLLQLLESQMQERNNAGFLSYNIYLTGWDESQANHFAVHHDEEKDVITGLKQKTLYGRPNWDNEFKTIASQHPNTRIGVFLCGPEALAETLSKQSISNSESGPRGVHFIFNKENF

With `O=C(CS)NCCCCCNC(=O)[C@@H]1C[C@@H]2C(=O)N3CCC[C@H]3C(=O)N2[C@@H]1c1ccc(O)cc1`, the z-score was -0.391 (inactive) in assay [1]; 2.25 (inactive) in assay [3]; 0.508 (inactive) in assay [4]; -2.66 (inactive) in assay [5]; 0.251 (inactive) in [6]; -0.244 in [7]. The figures for the z-score in [8], in [9] and in assay [10] were 0.927 (inactive), 0.313 (inactive) and -0.651, respectively. Further, in assay [2], the composite z-score was 0.109.
With `C=CCOC(=O)[C@@H]1[C@H]2C(=O)O[C@H](c3ccccc3)[C@H](c3ccccc3)N2[C@H](c2ccc(OCCOC(=O)[C@@H]3C[C@@H]4C(=O)N[C@@H](CCCCNC(C)=O)C(=O)N4[C@@H]3c3ccc(O)cc3)cc2)[C@@]12C(=O)Nc1ccc(I)cc12`, the z-score in [1] is 0.158 (inactive); in assay [3], 0.978 (inactive); in assay [4], 1.08 (inactive); in [5], 1.45 (inactive); in assay [6], 0.718 (inactive); in assay [7], -0.581. The results for the z-score in [8], in assay [9] and in assay [10] were 1.42 (inactive), 1.35 (inactive) and 0.716, respectively. Also, the composite z-score in assay [2] came to 0.998.
As to `C=C(/C(=C/C[C@@H](OC(C)=O)c1ccccc1OCCO)c1cnc2ccccc2c1)C(C)C`, the z-score was 0.0675 (inactive) in assay [1]; 11.6 (active) in [3]; 2.53 (inactive) in assay [4]; 1.82 (inactive) in assay [5]; 1.04 (inactive) in [6]; 0.458 in assay [7]. Also, the z-score in assay [8] was -1.08 (inactive); in assay [9] it was -1.28 (inactive); in [10], -1.49. In assay [2], the composite z-score was -0.0428.
For the compound `O=C1c2ccccc2C(=O)C2CC([C@H]3Oc4ccccc4S(=O)(=O)N4CCC[C@@H]34)=CCC12` (stereo not given in full), the z-score was 1.03 (inactive) in assay [1]; 8 (inactive) in [3]; 1.12 (inactive) in assay [4]; -0.0247 (inactive) in [5]; 0.696 (inactive) in assay [6]; 0.127 in assay [7]. In addition, the figures for the z-score in assay [8], in [9] and in [10] were 0.5 (inactive), -3.1 (inactive) and -0.779, respectively. The composite z-score in assay [2] was -0.196.
Turning to `CN1C(=O)C2C=CC(C(O)c3ccc(F)cc3)N(N3CCCCC3)C2C1=O` (stereo not given), the z-score in assay [1] was -1.37 (inactive); in assay [3], 1.02 (inactive); in assay [4], 1.14 (inactive); in assay [5] it was 0.772 (inactive); in [6], 1.2 (inactive); in assay [7], -1.08. Moreover, the z-score in assay [8] was 0.0457 (inactive); in [9], -0.751 (inactive); in assay [10] it was -1.35. Further, in [2], the composite z-score amounted to 0.604.
Consider `C[N+](C)(C)CCCC[C@@H]1NC(=O)[C@@H]2C[C@H](C(=O)NCCCCCNC(=O)CS)[C@H](c3cccc(OCCO)c3)N2C1=O`, for which the z-score in [1] was 0.724 (inactive); in [3] it was 3.64 (inactive); in assay [4], 0.813 (inactive); in [5], -1.78 (inactive); in [6], 0.718 (inactive); in assay [7], 0.596. Besides, the z-score in assay [8] was 1.54 (inactive); in assay [9], 0.433 (inactive); in assay [10], 0.711. In addition, the composite z-score in assay [2] is -0.0061.
Take `CN(C)C(=O)[C@@]1(CCC(=O)OC(C)(C)C)N=C(c2ccc(OCCCO)cc2)O[C@H]1c1ccccc1N=[N+]=[N-]`: the z-score in [1] was 0.0366 (inactive); in assay [3], 32.9 (active); in assay [4], 32.2 (active); in [5], 1.78 (inactive); in assay [6], 3.02 (inactive); in assay [7], -0.192. In addition, the z-score in assay [8] was -3.57 (inactive); in assay [9] it was 0.0136 (inactive); in assay [10], -1.97. Moreover, the composite z-score in assay [2] worked out at 0.646.
Consider `C=C(C)[C@@H]1CC=C(C(O)C2C=CC3C(=O)N(C4CCCCC4)C(=O)C3N2Nc2ccc(OC)cc2)CC1` (stereo not given in full), for which the z-score in assay [1] is -0.441 (inactive); in assay [3], 1.75 (inactive); in assay [4], 0.415 (inactive); in assay [5], 0.604 (inactive); in assay [6] it was 0.56 (inactive); in [7], -0.14. The z-score in assay [8] was 0.191 (inactive); in assay [9], -1.34 (inactive); in assay [10], -2.14. In [2], this compound had a composite z-score of 0.203.
Take `COC(=O)c1ccc(OC)c(/C=C\CC(CCc2ccccc2)OC(C)=O)c1` (stereo not given): the z-score in [1] is -0.601 (inactive); in assay [3], 8.9 (active); in assay [4], 0.865 (inactive); in assay [5] it was -0.297 (inactive); in assay [6] it was 0.0093 (inactive); in assay [7], -0.0781. The z-score in assay [8] was -0.135 (inactive); in assay [9], 0.424 (inactive); in [10], -0.983. In assay [2], this compound showed a composite z-score of -0.456.
With `O=C1N(CCS(=O)(=O)c2ccccc2)c2ccccc2[C@H]2OC(c3ccc(OCCCO)cc3)=N[C@@]12CCS(=O)(=O)c1ccccc1`, the z-score in assay [1] is 0.401 (inactive); in assay [3] it was 28.2 (active); in [4], 26.3 (active); in [5], 3.35 (inactive); in [6], 4.36 (inactive); in assay [7], -0.357. Also, the z-score in assay [8] is 1.76 (inactive); in assay [9], 0.492 (inactive); in [10] it was 1.46. In addition, the composite z-score in [2] is 0.582.
For the compound `CC(C)C[C@@H]1NC(=O)[C@@H]2C[C@H](C(=O)NCc3ccc(F)cc3)[C@H](c3ccc(O)cc3)N2C1=O`, the z-score in [1] was 0.227 (inactive); in assay [3], 1.46 (inactive); in assay [4], 0.328 (inactive); in assay [5] it was -1.64 (inactive); in [6], 0.424 (inactive); in [7], 0.0668. Also, the z-score is 0.468 (inactive) in assay [8], -0.106 (inactive) in assay [9] and 1.18 in assay [10]. This compound showed a composite z-score in [2] of -0.0559.
On to `COC(=O)C(CC#Cc1ccc2c(c1)[C@]1(C(=O)N2)[C@H](c2ccc(O)cc2)N2[C@H](c3ccccc3)[C@H](c3ccccc3)OC(=O)[C@H]2[C@@H]1C(N)=O)C(=O)OC`, for which the z-score in [1] was 2.05 (inactive); in assay [3], 1.09 (inactive); in assay [4], 1.58 (inactive); in assay [5] it was 0.6 (inactive); in [6], 1.3 (inactive); in assay [7], 1.39. Moreover, the figures for the z-score in assay [8], in assay [9] and in assay [10] were 0.222 (inactive), 0.356 (inactive) and -0.453, respectively. Also, the composite z-score in [2] is -0.216.
